Data reported in the supplement of paper PMC9262897, “Low-cost anti-mycobacterial drug discovery using engineered E. coli” (Nature Communications, 2022).
Structures can show the parent of a compound that is named as a salt. ± gives the standard deviation of the averaged measurements.

Legend:
Assay in all cases: growth (OD600 after 10 h); higher = more growth (less inhibition)
[1] = test system: E. coli TESEC Alr+ wild-type control; conditions: compound 0.1 mM; raw OD600 reference: median of DMSO wells 0.241, cell-free background 0.041
Experimental: (§1)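 TESEC Mtb Alr E. coli, or the Alr+ wild-type control, in 384-well plates with Prestwick library compounds at 0.1 mM and 1% DMSO, across arabinose induction levels of 1E3 to 1E7 nM. Growth is read as OD600 after 10 h at 37 °C in triplicate biological replicates.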

E. coli TESEC Mtb Alr [2] = conditions: compound 0.1 mM
Experimental: as §1

E. coli TESEC Mtb Asd = conditions: compound 0.1 mM
Experimental: (§2)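 TESEC E. coli strains in which the native enzyme is deleted and replaced by arabinose-inducible Mtb Asd, DapB, CysH or TrpD, each grown in its selective medium. Strains were screened against the Prestwick library at 0.1 mM and 1% DMSO in 384-well format at low and high arabinose induction. Growth is read as OD600 after 10 h in triplicate.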

E. coli TESEC Mtb DapB = conditions: compound 0.1 mM
Experimental: as §2

[3] = test system: E. coli TESEC Alr+ wild-type control; conditions: compound 0.1 mM; raw OD600 reference: median of DMSO wells 0.49, cell-free background 0.052
Experimental: (§3)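 TESEC Mtb Alr E. coli (ΔaraC ΔtolC ΔentC Δalr ΔdadX, arabinose-inducible Mtb Alr) or the Alr+ wild-type control strain, grown in defined M9-fructose medium without D-alanine in 96-well plates with Prestwick library compounds at 0.1 mM and 1% DMSO. Low Alr induction is 0.1 µM arabinose and high induction is 10 mM arabinose.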

E. coli TESEC Mtb Alr [4] = conditions: compound 0.1 mM; remark: listed apart in the source
Experimental: as §3

[5] = arabinose 1000 nM, raw OD600 reference: median of DMSO wells 0.294, cell-free background 0.041
[6] = arabinose 10000 nM, raw OD600 reference: median of DMSO wells 0.264, cell-free background 0.041
[7] = arabinose 100000 nM, raw OD600 reference: median of DMSO wells 0.201, cell-free background 0.041
[8] = arabinose 1000000 nM, raw OD600 reference: median of DMSO wells 0.193, cell-free background 0.041
[9] = arabinose 10000000 nM, raw OD600 reference: median of DMSO wells 0.146, cell-free background 0.041
[10] = arabinose induction (level): High, raw OD600 reference: median of DMSO wells 0.331, cell-free background 0.041
[11] = arabinose induction (level): Low, raw OD600 reference: median of DMSO wells 0.417, cell-free background 0.041
[12] = arabinose induction (level): High, raw OD600 reference: median of DMSO wells […], cell-free background 0.041
[13] = arabinose induction (level): Low, raw OD600 reference: median of DMSO wells 0.227, cell-free background 0.041
[14] = arabinose 100 nM, raw OD600 reference: median of DMSO wells 0.413, cell-free background 0.052
[15] = arabinose 10000000 nM, raw OD600 reference: median of DMSO wells […], cell-free background 0.052

| SMILES | growth [1] | growth (E. coli TESEC Mtb Alr [2]; [5]) | growth (E. coli TESEC Mtb Alr [2]; [6]) | growth (E. coli TESEC Mtb Alr [2]; [7]) | growth (E. coli TESEC Mtb Alr [2]; [8]) | growth (E. coli TESEC Mtb Alr [2]; [9]) | growth (E. coli TESEC Mtb Asd; [10]) | growth (E. coli TESEC Mtb Asd; [11]) | growth (E. coli TESEC Mtb DapB; [12]) | growth (E. coli TESEC Mtb DapB; [13]) | growth [3] | growth (E. coli TESEC Mtb Alr [4]; [14]) | growth (E. coli TESEC Mtb Alr [4]; [15]) |
| --- | --- | --- | --- | --- | --- | --- | --- | --- | --- | --- | --- | --- | --- |
| CC(C)(C)NCC(O)COc1cccc2c1CC(O)C(O)C2 (stereo not drawn) [Nadolol] | 0.254 ± 0.016 | 0.303 ± 0.014 | 0.267 ± 0.0029 | 0.192 ± 0.025 | 0.2 ± 0.0078 | 0.137 ± 0.0026 | 0.336 ± 0.067 | 0.442 ± 0.0083 | 0.201 ± 0.02 | 0.259 ± 0.018 | 0.493 ± 0.12 | 0.408 ± 0.011 | 0.384 ± 0.015 |
| Nc1ccc(S(=O)(=O)Nc2cnc3ccccc3n2)cc1 [Sulfaquinoxaline sodium salt] | 0.221 ± 0.0039 | 0.266 ± 0.02 | 0.171 ± 0.004 | 0.21 ± 0.0087 | 0.1074 ± 0.00085 | 0.137 ± 0.0051 | 0.289 ± 0.073 | 0.396 ± 0.028 | 0.181 ± 0.012 | 0.204 ± 0.022 | 0.47 ± 0.082 | 0.419 ± 0.0091 | 0.297 ± 0.0077 |
| C/C(=C(\CCOP(=O)(O)O)SC(=O)c1ccccc1)N(C=O)Cc1cnc(C)nc1N [Benfotiamine] | 0.2481 ± 0.0011 | 0.317 ± 0.014 | 0.257 ± 0.0029 | 0.205 ± 0.019 | 0.186 ± 0.006 | 0.141 ± 0.0056 | 0.352 ± 0.068 | 0.41 ± 0.11 | 0.188 ± 0.0089 | 0.224 ± 0.032 | 0.502 ± 0.11 | 0.404 ± 0.0067 | 0.359 ± 0.0094 |
| CN1CCC[C@@H]1CCO[C@](C)(c1ccccc1)c1ccc(Cl)cc1 [Clemastine fumarate] | 0.0447 ± 0.00026 | 0.0419 ± 0.00017 | 0.0403 ± 0.0001 | 0.04353 ± 0.00025 | 0.04023 ± 0.00015 | 0.0439 ± 0.0004 | 0.0482 ± 0.0021 | 0.0504 ± 0.0026 | 0.0513 ± 0.00046 | 0.102 ± 0.085 | 0.218 ± 0.29 | 0.421 ± 0.0052 | 0.0923 ± 0.02 |
| CN1CCC(=C2c3ccccc3CCc3cccnc32)CC1 [Azatadine maleate] | 0.1961 ± 0.0017 | 0.271 ± 0.0097 | 0.256 ± 0.0041 | 0.178 ± 0.0055 | 0.18 ± 0.0037 | 0.132 ± 0.0041 | 0.209 ± 0.017 | 0.313 ± 0.045 | 0.18 ± 0.014 | 0.186 ± 0.018 | 0.59 ± 0.059 | 0.4 ± 0.013 | 0.338 ± 0.018 |
| c1ccc(-c2ccc(C(c3ccccc3)n3ccnc3)cc2)cc1 (stereo not drawn) [Bifonazole] | 0.048 ± 0.0064 | 0.0456 ± 0.0051 | 0.0548 ± 0.0019 | 0.0516 ± 0.0035 | 0.0499 ± 0.0019 | 0.0504 ± 0.0085 | 0.048 ± 0.00098 | 0.0481 ± 0.0011 | 0.0611 ± 0.0018 | 0.0597 ± 0.0022 | 0.0548 ± 0.0039 | 0.0739 ± 0.015 | 0.0689 ± 0.0074 |
| CC(C(=O)O)c1ccc(-c2ccccc2)c(F)c1 (stereo not drawn) [Flurbiprofen] | 0.188 ± 0.0069 | 0.239 ± 0.014 | 0.23 ± 0.0069 | 0.168 ± 0.0089 | 0.161 ± 0.0092 | 0.1346 ± 0.00075 | 0.366 ± 0.076 | 0.238 ± 0.056 | 0.208 ± 0.0072 | 0.188 ± 0.023 | 0.486 ± 0.025 | 0.387 ± 0.021 | 0.286 ± 0.014 |
| CC(C)(C)CC(C)(C)c1ccc(OCCOCC[N+](C)(C)Cc2ccccc2)cc1 [Benzethonium chloride] | 0.0416 ± 0.00072 | 0.0415 ± 0.0011 | 0.0413 ± 0.0002 | 0.0425 ± 0.0011 | 0.04103 ± 0.00021 | 0.0418 ± 0.00044 | 0.0499 ± 0.00098 | 0.0496 ± 0.0017 | 0.0485 ± 0.0028 | 0.0496 ± 0.0014 | 0.04753 ± 0.00035 | 0.0552 ± 0.0016 | 0.0504 ± 0.00059 |
| COCC(=O)Nc1c(I)c(C(=O)NCC(O)CO)c(I)c(C(=O)N(C)CC(O)CO)c1I (stereo not drawn) [Iopromide] | 0.259 ± 0.016 | 0.329 ± 0.021 | 0.289 ± 0.014 | 0.237 ± 0.0091 | 0.188 ± 0.0057 | 0.156 ± 0.013 | 0.491 ± 0.0086 | 0.464 ± 0.028 | 0.213 ± 0.022 | 0.257 ± 0.043 | 0.464 ± 0.037 | 0.401 ± 0.019 | 0.349 ± 0.018 |
| COc1cc([S+](C)[O-])ccc1-c1nc2cccnc2[nH]1 (stereo not drawn) [Sulmazole] | 0.227 ± 0.0056 | 0.282 ± 0.023 | 0.264 ± 0.0096 | 0.161 ± 0.027 | 0.2 ± 0.0059 | 0.1223 ± 0.00055 | 0.231 ± 0.039 | 0.387 ± 0.049 | 0.18 ± 0.0052 | 0.209 ± 0.0037 | 0.4254 ± 0.0034 | 0.392 ± 0.0053 | 0.342 ± 0.034 |
| CC(=O)[C@H]1CC[C@H]2[C@@H]3CCC4=CC(=O)CC[C@]4(C)[C@H]3CC[C@]12C [Progesterone] | 0.139 ± 0.0043 | 0.175 ± 0.01 | 0.234 ± 0.01 | 0.145 ± 0.015 | 0.117 ± 0.0027 | 0.15 ± 0.012 | 0.143 ± 0.0076 | 0.219 ± 0.012 | 0.178 ± 0.015 | 0.182 ± 0.013 | 0.101 ± 0.0049 | 0.292 ± 0.059 | 0.0648 ± 0.0061 |
| OCC(O)CN1CCN(c2ccccc2)CC1 (racemic) [Dropropizine (R,S)] | 0.241 ± 0.0033 | 0.283 ± 0.018 | 0.255 ± 0.0087 | 0.228 ± 0.014 | 0.174 ± 0.0046 | 0.144 ± 0.0086 | 0.364 ± 0.032 | 0.424 ± 0.03 | 0.2 ± 0.025 | 0.248 ± 0.026 | 0.431 ± 0.04 | 0.404 ± 0.014 | 0.361 ± 0.022 |
| CNCCCC12CCC(c3ccccc31)c1ccccc12 [Maprotiline hydrochloride] | 0.269 ± 0.0086 | 0.256 ± 0.016 | 0.276 ± 0.0088 | 0.246 ± 0.032 | 0.134 ± 0.0037 | 0.169 ± 0.0019 | 0.197 ± 0.0097 | 0.164 ± 0.016 | 0.1849 ± 0.0011 | 0.211 ± 0.011 | 0.589 ± 0.072 | 0.41 ± 0.0086 | 0.28 ± 0.013 |
| COc1c(O[C@@H]2O[C@H](CO)[C@@H](O)[C@H](O)[C@H]2O)cc2c(c1OC)-c1ccc(SC)c(=O)cc1[C@@H](NC(C)=O)CC2 [Thiocolchicoside] | 0.254 ± 0.01 | 0.307 ± 0.0068 | 0.275 ± 0.0073 | 0.229 ± 0.023 | 0.186 ± 0.0019 | 0.149 ± 0.0088 | 0.271 ± 0.091 | 0.291 ± 0.082 | 0.206 ± 0.024 | 0.236 ± 0.015 | 0.51 ± 0.076 | 0.414 ± 0.011 | 0.35 ± 0.023 |
| CN[C@@H]1[C@H](O[C@H]2[C@H](O[C@H]3[C@H](O)[C@@H](O)[C@H](NC(=N)N)[C@@H](O)[C@@H]3NC(=N)N)O[C@@H](C)[C@]2(O)CO)O[C@@H](CO)[C@H](O)[C@H]1O [Dihydrostreptomycin sulfate] | 0.041 ± 0.0011 | 0.0419 ± 0.0011 | 0.03877 ± 0.00012 | 0.0454 ± 0.0053 | 0.0395 ± 0.0004 | 0.0485 ± 0.0005 | 0.0488 ± 0.00072 | 0.0499 ± 0.0017 | 0.0489 ± 0.00049 | 0.0483 ± 0.00061 | 0.0605 ± 0.0073 | 0.0553 ± 0.0036 | 0.0534 ± 0.00091 |
| CC1(C)O[C@@H]2C[C@H]3[C@@H]4C[C@H](F)C5=CC(=O)CC[C@]5(C)[C@H]4[C@@H](O)C[C@]3(C)[C@]2(C(=O)CO)O1 [Flurandrenolide] | 0.223 ± 0.0092 | 0.289 ± 0.015 | 0.2518 ± 0.0025 | 0.174 ± 0.022 | 0.161 ± 0.01 | 0.131 ± 0.0031 | 0.282 ± 0.038 | 0.448 ± 0.035 | 0.216 ± 0.0087 | 0.239 ± 0.0036 | 0.417 ± 0.041 | 0.406 ± 0.01 | 0.338 ± 0.011 |
